Measured values taken from PubChem BioAssay (Tox21).
Records with an inconclusive call do not appear. Activity calls are given as the source filed them. Unless noted, calls come from the whole dose curve; as a rule, active = well fitted curve in the direction sought with a large enough effect in the repeat runs; inconclusive = weak or mixed curves; inactive = no such curve, though single readings can be large; an effect the other way counts as inactive or inconclusive.

Tests used:
[1] = qHTS assay to identify small molecule agonists of the RXR signaling pathway - cell viability counter screen (AID 1159529); note: series mostly up to about 77 µM; nearly all actives have a fitted effect of over 50% in size
In short: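 CellTiter-Glo luminescence gave viability in the wells also read for beta-lactamase. Cells (RXR-alpha-UAS-bla HEK 293T, 2% charcoal-stripped FBS medium) had 5 hr plating, then 16 hr compound exposure at 37 C; tetraoctyl ammonium bromide served as positive control.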

[2] = qHTS assay to identify small molecule antagonists of the retinoid acid receptor (RAR) signaling pathway - cell viability counter screen (AID 1159551); note: nearly all actives have a fitted effect of over 35% in size
In short: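 Seed C3RL4 cells; next day add compound, then retinol to 1 uM final; incubate 6 h at 37 C; add CellTiter-Glo; read luminescence after 30 min at RT.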

[3] = qHTS assay to identify small molecule antagonists of the retinoic acid receptor (RAR) signaling pathway (AID 1159552; note: nearly all actives have a fitted effect of over 50% in size)
In short: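 Luminescent RARE reporter read-out in C3RL4 cells: 6 hr co-treatment at 37 C of test compounds with retinol at 1 uM final. Cells plated overnight beforehand; luciferase reagent incubated 30 min at room temperature before reading.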

[4] = qHTS assay to identify small molecule agonists of the retinoic acid receptor (RAR) signaling pathway (AID 1159553); note: potency is the fitted concentration of half-maximal effect
In short: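 Activation of retinol signaling was monitored via a RARE luciferase reporter in C3RL4 cells. After 6 hr compound treatment at 37 C, detection reagent was added for 30 min at room temperature before luminescence reading.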

[5] = biological target: Luciferin 4-monooxygenase (Photinus pyralis) (UniProt P08659); test: qHTS assay to identify small molecule inhibitors of firefly luciferase (AID 1224835); note: nearly all actives have a fitted effect of over 25% in size; note: potency is the fitted concentration of half-maximal effect; for activity change, negative = inhibition: series mostly up to about 120 µM
In short: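 Biochemical qHTS: compounds run as interplate titrations against purified firefly enzyme, with D-luciferin and ATP each at its KM concentration. Light output recorded by CCD imaging.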

[6] = qHTS assay to identify small molecule agonists of the constitutive androstane receptor (CAR) signaling pathway - cell viability counter screen (AID 1224836); note: series mostly up to about 92 µM; nearly all actives have a fitted effect of over 45% in size
In short: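 Cell viability multiplexed with the CAR agonist screen: CellTiter-Fluor fluorescence after 23 hr at 37 C. HepG2-CYP2B6-hCAR cells got compounds at 15 concentrations with PK11195 at 0.75 uM final.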

[7] = qHTS assay to identify small molecule antagonists of the constitutive androstane receptor (CAR) signaling pathway - cell viability counter screen (AID 1224837); note: series mostly up to about 92 µM; nearly all actives have a fitted effect of over 45% in size
In short: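 Using CellTiter-Fluor, viability is scored in HepG2 cells stably carrying hCAR and a 2.2kb CYP2B6 reporter after 23 hr compound exposure across 15 concentrations, with CITCO present at 50 nM.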

[8] = biological target: Nuclear receptor subfamily 1 group I member 3 (Homo sapiens) (UniProt Q14994); test: qHTS assay to identify small molecule antagonists of the constitutive androstane receptor (CAR) signaling pathway (AID 1224838);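 note: HepG2 cells stably expressing hCAR with CYP2B6 luciferase reporter stimulated by CITCO; nearly all actives have a fitted effect of over 40% in size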
In short: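 Reporter luminescence was quantified after 24 h exposure of hCAR/CYP2B6-2.2kb double-stable HepG2 cells to compounds at 15 concentrations in the presence of 50 nM CITCO final.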

[9] = biological target: Nuclear receptor subfamily 1 group I member 3 (Homo sapiens) (UniProt Q14994); test: qHTS assay to identify small molecule agonists of the constitutive androstane receptor (CAR) signaling pathway (AID 1224839); note: nearly all actives have a fitted effect of over 15% in size; note: potency is the fitted concentration of half-maximal effect;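 for activation: HepG2 cells stably carrying human CAR and a CYP2B6 luciferase reporter; series mostly up to about 92 µM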
In short: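 Luminescent ONE-Glo read-out after 24 hr, 37 C exposure of double-stable HepG2-CYP2B6-hCAR reporter cells to a 15-point compound series, in the presence of 0.75 uM PK11195 (final).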

[10] = qHTS assay to identify small molecule antagonists of the estrogen related receptor signaling pathway with the pleiotropic PPARgamma coactivator (PGC) from Tox21 10K library - cell viability counter screen (AID 1224840; active = well fitted cell-killing curve with a large enough effect in the repeat runs, not every such curve was filed as active; note: nearly all actives have a fitted effect of over 40% in size)
In short: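 Here the PGC/ERR cells serve as a cytotoxicity control: they are exposed to compounds for 17.5 hours at 37 C, and live-cell signal is quantified using CellTiter-Fluor fluorescence.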

[11] = qHTS assay to identify small molecule antagonists of the estrogen related receptor signaling pathway with the pleiotropic PPARgamma coactivator (PGC) from Tox21 10K library (AID 1224841; call rule not given here; note: actives are mostly falling curves and most rising ones were filed inactive; nearly all actives have a fitted effect of over 50% in size; note: potency is the fitted concentration of half-maximal effect; for activity, negative = inhibition: series mostly up to about 92 µM)
In short: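 Each well held 2,000 PGC/ERR cells, pre-incubated six hours (37 C, 5% CO2). Test substances in DMSO were added by pin tool and left for 18 h at 37 C before luciferase detection by One-Glo.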

[12] = qHTS assay to identify small molecule agonists of the estrogen related receptor signaling pathway with the pleiotropic PPARgamma coactivator (PGC) from Tox21 10K library (AID 1224842); note: nearly all actives have a fitted effect of over 15% in size
In short: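 PGC/ERR reporter cell line, 2,000 cells per well, incubated 6 h at 37 C before 23 nL compound in DMSO was added. After 18 h at 37 C, One-Glo luminescence read following 30 min at room temperature.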

[13] = qHTS assay to identify small molecule antagonists of the estrogen related receptor (ERR) signaling pathway from Tox21 library - cell viability counter screen (AID 1224834); note: nearly all actives have a fitted effect of over 30% in size
In short: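 CellTiter-Fluor fluorescence measured; ERR cells; 17.5 h compound incubation at 37 C; 30 min reagent step.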
% is set by controls: 0 for no effect and ±100 for the full control effect.

Nuclear receptor subfamily 1 group I member 3 (Homo sapiens), sequence (Q14994 whole entry, looked up): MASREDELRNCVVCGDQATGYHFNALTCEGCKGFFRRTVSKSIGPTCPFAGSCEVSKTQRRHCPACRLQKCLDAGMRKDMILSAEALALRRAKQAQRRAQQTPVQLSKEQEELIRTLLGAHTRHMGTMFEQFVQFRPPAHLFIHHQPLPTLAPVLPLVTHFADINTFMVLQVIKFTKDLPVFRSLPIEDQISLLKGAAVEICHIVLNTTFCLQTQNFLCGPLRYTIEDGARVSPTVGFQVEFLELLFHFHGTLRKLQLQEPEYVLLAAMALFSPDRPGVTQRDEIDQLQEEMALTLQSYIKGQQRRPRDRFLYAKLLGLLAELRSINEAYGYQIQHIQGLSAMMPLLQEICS
Luciferin 4-monooxygenase (Photinus pyralis), sequence (P08659 whole entry, looked up): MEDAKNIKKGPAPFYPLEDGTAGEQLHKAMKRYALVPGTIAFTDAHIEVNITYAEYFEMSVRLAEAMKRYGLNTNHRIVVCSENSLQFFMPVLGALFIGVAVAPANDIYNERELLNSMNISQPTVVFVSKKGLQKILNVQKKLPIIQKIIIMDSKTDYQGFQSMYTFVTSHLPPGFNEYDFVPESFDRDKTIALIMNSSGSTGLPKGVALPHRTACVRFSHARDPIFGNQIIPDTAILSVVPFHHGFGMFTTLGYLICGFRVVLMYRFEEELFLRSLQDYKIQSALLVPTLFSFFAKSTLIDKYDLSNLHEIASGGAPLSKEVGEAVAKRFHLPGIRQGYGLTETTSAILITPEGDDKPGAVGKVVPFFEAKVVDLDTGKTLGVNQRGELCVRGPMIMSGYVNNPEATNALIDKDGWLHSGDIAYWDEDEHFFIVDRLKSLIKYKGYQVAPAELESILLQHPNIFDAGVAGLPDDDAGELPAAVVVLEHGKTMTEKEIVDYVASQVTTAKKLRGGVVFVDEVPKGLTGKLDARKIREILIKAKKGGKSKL

CC(C)C/C=C(\C=O)c1ccccc1
inactive: Potency [1] | outcome [2] | outcome [3] | Potency [4] | Potency [5] | Potency [6] | Potency [7] | Potency [8] | Potency [9] | Potency [10] | Potency [11] | Potency [12]

OCC(O)c1ccccc1 (configuration not stated)
inactive: Potency [1] | outcome [2] | outcome [3] | Potency [4] | Potency [13] | Potency [5] | Potency [6] | Potency [7] | Potency [10]

CCCN(C1CCN(C(=O)C2CCNCC2)CC1)[C@@H]1CCc2ccc(OC)cc2C1
inactive: Potency [1] | outcome [2] | outcome [3] | Potency [4] | Potency [13] | Potency [5] | Potency [8] | Potency [9] | Potency [11]

O=C1c2ccccc2C(=O)C1c1ccc2ccccc2n1
inactive: Potency [1] | outcome [2] | outcome [3] | Potency [6] | Potency [7] | Potency [8] | Potency [10]
active: Potency [4] 0.108 µM | Potency [5] 0.111 µM | Potency [9] 6.05 µM

CCCCCCCCCCCCCCCCCCCl
inactive: activity change, negative = cytotoxicity [1] 3.39% [at 6.97 µM] | activity change, negative = cytotoxicity [2] -1.45% [at 8.39 µM] | activity, negative = inhibition [3] -19.9% [at 8.39 µM] | activation [4] -0.984% [at 8.36 µM] | viability change, negative = cytotoxic [13] -0.218% [at 8.39 µM] | activity change, negative = inhibition [5] 2.69% [at 10.5 µM] | viability change, negative = cytotoxic [6] 3.36% [at 8.39 µM] | activity change, negative = cytotoxicity [7] 3.1% [at 8.39 µM] | activity, negative = inhibition [11] 20.1% [at 8.39 µM] | activation [12] 1.05% [at 8.39 µM]

CC(O)CN (configuration not stated)
inactive: Potency [1] | outcome [2] | outcome [3] | Potency [4] | Potency [13] | Potency [5] | Potency [6] | Potency [7] | Potency [10] | Potency [11] | Potency [12]

CCC(C(=O)O)c1ccc(N2Cc3ccccc3C2=O)cc1 (configuration not stated)
active: Potency [4] 3.76 µM | Potency [5] 9.77 µM | Potency [9] 5.96 µM
inactive: Potency [1] | outcome [2] | outcome [3] | Potency [13] | Potency [6] | Potency [8]

CC(C)=CCC/C(C)=C/C=N/O
inactive: Potency [1] | outcome [2] | outcome [3] | Potency [4] | Potency [13] | Potency [5] | Potency [6] | Potency [8] | Potency [9] | Potency [10]

CC(C(=O)O)c1ccc2c(c1)Cc1cccnc1O2 (configuration not stated)
inactive: Potency [1] | outcome [2] | outcome [3] | Potency [4] | Potency [13] | Potency [5] | Potency [6] | Potency [7] | Potency [10]

CCC[Si](OC)(OC)OC
inactive: Potency [1] | outcome [2] | outcome [3] | Potency [4] | Potency [13] | Potency [5] | Potency [6] | Potency [7] | Potency [10] | Potency [11]

C[C@@H](O)[C@H]1C(=O)N2C(C(=O)O)=C(S[C@@H]3CN[C@H](CNS(N)(=O)=O)C3)[C@H](C)[C@H]12
inactive: Potency [1] | outcome [2] | Potency [13] | Potency [5] | Potency [6] | Potency [7] | Potency [8] | Potency [9]

O=C(N[C@@H](Cc1ccccc1)[C@@H](O)C(=O)N1C[C@@H](O)[C@@H](O)C1)c1cc2cc(Cl)ccc2[nH]1
active: Potency [11] 54.5 µM
inactive: Potency [1] | outcome [2] | outcome [3] | Potency [4] | Potency [5] | Potency [6] | Potency [7]

COc1cc(C)c(Cc2cnc(N)nc2N)cc1OC
inactive: Potency [1] | outcome [2] | outcome [3] | Potency [13] | Potency [5] | Potency [6] | Potency [7] | Potency [8] | Potency [9] | Potency [10] | Potency [11] | Potency [12]
